Several values for one entry are separate records, joined by “and”; a condition that tells them apart may be missing. Equal entries are not always repeated. Inconclusive results are not listed. Activity calls are given as the source filed them. Unless noted, the call rests on the fitted dose curve; in most records, active means well fitted curve in the direction sought with a large enough effect; inconclusive means small, poorly fitted or top-dose-only effect, or another doubt; inactive means no such curve, though single readings can be large; an effect the other way counts as inactive or inconclusive.

Assay [1] addresses Mitogen-activated protein kinase 10 (Mus musculus) (UniProt Q61831). Description: JNK3 AlphaScreen Assay (AID 530; active means well fitted curve in either direction with a large enough effect, not every such curve was filed as active;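 further: kinase came from lysate of stimulated human HepG2 cells; signal reports phosphorylation of biotinylated GST-cJun 1-79 at Ser73 with 10 µM ATP; on the % scale 0 is the no-effect control and ±100 the full control effect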). Put shortly: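 qHTS titrations with 15 min compound pre-incubation before adding ATP (10 uM final). Read-out: AlphaScreen of Ser73-phosphorylated biotin-GST-cJun using HepG2 lysate JNK3 activated by IL-1β and TNFα.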
(In general: Alpha assays give light when donor and acceptor beads are brought close together.)

Assay [2] is described as follows: Cellular Toxicity (caspase-3) Hek293 (AID 664).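 Further: cells exposed to compound for 16 h at 37 °C before readout.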 Conditions: HEK293 caspase-3 activation, DMSO = 0%, 100 µM tamoxifen = 100%; at 92.2 µM (top of the series). The procedure, abridged: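 qHTS, HEK293 (human embryonic kidney), 16 h cpd exposure in complete medium. Caspase-3/7 activation = luminescence increase; normalized to DMSO/100 uM tamoxifen; Hill-fit AC50.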
Assay [3] is described as follows: Cell Viability - LYMP1-002 - Assay at 16 hr (AID 948).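 Further: 0% = DMSO alone and full effect = 92 µM tetraoctylammonium bromide.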 The procedure, abridged:
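ATP luminescence (CellTiter-Glo) was measured after 16 hr compound exposure at 37 C of 2500 lymphoblastoid LYMP1-002 cells per well. Concentration-response curves were fitted with the Hill equation to give AC50.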

The nature of assay [4]: MultiTox-Fluor Cytotoxicity Assay - LYMP1-002 - Live Cells (AID 955).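 Further: cells exposed to compound for 16 hours; on the % scale 0 is the no-effect control and ±100 the full control effect.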 Put shortly: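 Cells were seeded at 2500 per well and incubated 5 hr. Compounds were then added for 16 hr at 37 C, followed by MultiTox-Fluor reagent for 60 min at room temperature and fluorescence reading of viable-cell protease signal.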
Assay [5] is described as follows: Cell Viability - LYMP2-005 (AID 967).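 Further: plate controls were DMSO only for no effect and 92 µM tetraoctylammonium bromide control for full effect.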 Put shortly:
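LYMP2-005 human lymphoblastoid cells (2500/well) were treated with compounds for 24 h at 37 C. Intracellular ATP was then measured by CellTiter-Glo luminescence after 30 min at room temperature. AC50 values came from Hill-equation fits of qHTS concentration-response data.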

Assay [6] is described as follows: Cell Viability - LYMP2-013 (AID 970).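 Further: 0% = DMSO only and full inhibition = tetraoctylammonium bromide control; nearly all actives have a fitted effect of over 55% in size.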 Put shortly: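 Cytotoxicity is scored as a concentration-dependent drop in intracellular ATP in human lymphoblastoid cells after 24 hr compound exposure at 37 C. ATP is quantified by luciferase luminescence, and AC50 values come from Hill-equation modeling.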
Assay [7] is described as follows: Cell Viability - LYMP2-006 (AID 978). Further: on the % scale 0 is the no-effect control and ±100 the full control effect; nearly all actives have a fitted effect of over 60% in size. Put shortly:
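Potency values are Hill-fit AC50s for decreases in intracellular ATP (CellTiter-Glo luminescence). LYMP2-006 lymphoblastoid cells, 2500 per well, were exposed to compound in complete culture medium for 24 hr at 37 C.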

Assay [8] can be described thus: Cell Viability - LYMP2-012 (AID 982).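 Further: cellular ATP by luciferase luminescence where a drop means cytotoxicity; cells exposed to compound for one day before reading; 0% = DMSO only and full loss = 92 µM tetraoctylammonium bromide; nearly all actives have a fitted effect of over 55% in size.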
Assay [9] in a line: Cell Viability - LYMP2-020 (AID 986).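 Further: plate controls were DMSO only for no effect and tetraoctylammonium bromide at 92 µM for full effect; nearly all actives have a fitted effect of over 55% in size.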 Put shortly:
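Seed 2500 cells per well and incubate 5 hr at 37 C. Add compounds at a concentration series and incubate 24 hr at 37 C. Add CellTiter-Glo, wait 30 min at RT, read luminescence, and fit a Hill curve for AC50.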

The nature of assay [10]: Cell Viability - LYMP1-002 - Assay at 40 hr (AID 994).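 Further: 0% = DMSO only and full inhibition = 92 µM tetraoctylammonium bromide; nearly all actives have a fitted effect of over 60% in size.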 Put shortly:
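Cells are plated at 2500 per well and rested 5 hr at 37 C. Compounds are added and incubated 40 hr at 37 C. CellTiter-Glo reagent is added for 30 min at room temperature before luminescence is read.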

For assay [11], the target named is Estrogen receptor (Homo sapiens) (UniProt P03372). Description: qHTS assay for small molecule antagonists of estrogen receptor alpha signaling (AID 588513; active means well fitted curve in the direction sought with a large enough effect in the signal ratio, with a control signal flat, not every such curve was filed as active; the % refers to the signal ratio; further: on the % scale 0 is the no-effect control and ±100 the full control effect). Put shortly: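 Antagonist mode: inhibition of 0.5 nM 17-beta-estradiol-driven beta-lactamase reporter in HEK 293 ER-alpha-UAS-bla cells, 18 h at 37C, CCF4 readout after 2 h at RT. Normalised to estradiol and DMSO; titration fitted to Hill.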
Sequence of Estrogen receptor (Homo sapiens) (P03372 whole entry, looked up): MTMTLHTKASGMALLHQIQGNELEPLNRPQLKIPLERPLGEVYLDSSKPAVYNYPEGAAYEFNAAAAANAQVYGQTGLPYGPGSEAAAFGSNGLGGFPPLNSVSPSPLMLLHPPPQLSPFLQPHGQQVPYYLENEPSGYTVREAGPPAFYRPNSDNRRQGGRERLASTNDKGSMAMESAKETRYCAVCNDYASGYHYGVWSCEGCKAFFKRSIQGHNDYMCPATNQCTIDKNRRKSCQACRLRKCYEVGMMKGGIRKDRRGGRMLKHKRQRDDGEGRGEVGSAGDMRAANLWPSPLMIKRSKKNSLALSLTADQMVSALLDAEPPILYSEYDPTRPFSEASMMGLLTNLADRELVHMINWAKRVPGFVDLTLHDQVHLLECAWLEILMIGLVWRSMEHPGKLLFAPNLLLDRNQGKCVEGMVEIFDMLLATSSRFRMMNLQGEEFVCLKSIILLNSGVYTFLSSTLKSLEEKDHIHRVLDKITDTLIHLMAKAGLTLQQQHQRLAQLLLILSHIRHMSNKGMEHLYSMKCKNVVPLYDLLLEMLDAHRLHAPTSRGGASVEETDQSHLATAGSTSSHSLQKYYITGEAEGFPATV

Assay [12] has the same target. Description: qHTS assay for small molecule agonists of estrogen receptor alpha signaling (AID 588514; calls by dose curve;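 further: 0% = vehicle only and 100% = reference agonist; nearly all actives have a fitted effect of over 70% in size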). Put shortly:
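Efficacy is expressed against 20 nM 17-beta-estradiol (100%) and DMSO basal (0%); EC50 from Hill equation. Assay: beta-lactamase reporter in ER-alpha-UAS-bla HEK 293 cells, 18 h compound incubation, CCF4 detection.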
In general terms: In qHTS, concentration-response curves come from the screen itself.

The target in assay [13] is Glucocorticoid receptor (Homo sapiens) (UniProt P04150). Description: qHTS assay for small molecule antagonists of glucocorticoid receptor signaling (AID 588533; active means well fitted inhibition curve with a large enough effect in the signal ratio, with a control signal flat, not every such curve was filed as active; the % refers to the signal ratio;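 further: cells stimulated with 2 nM dexamethasone as agonist; on the % scale 0 is the no-effect control and ±100 the full control effect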). The procedure, abridged:
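Antagonist-mode qHTS: compound titrations added to GRE-bla HeLa cells, then dexamethasone 2 nM final; 18 h, 37 C. CCF4 FRET fluorescence normalized to dexamethasone and DMSO; IC50 from Hill fit.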

The nature of assay [14]: qHTS assay to identify small molecules that stimulate interleukin-8 (IL-8) secretion (AID 651758; active means well fitted activation curve with a large enough effect in the signal ratio; the % refers to the signal ratio; further: 0% is about no effect). The procedure, abridged: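 Secreted IL-8 measured homogeneously by TR-FRET (two labelled anti-IL-8 antibodies, 1-3 h at room temperature) after a 16 h, 37 C compound treatment of THP-1 cells at 2000 cells/well.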
Assay [15] in a line: Cell Viability - LYMP2-007 (AID 979).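 Further: cells exposed to compound for 24 h before reading; 0% = DMSO only and the negative end = 92 µM tetraoctylammonium bromide; nearly all actives have a fitted effect of over 60% in size.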 The procedure, abridged:
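Cells are seeded at 2500 per well and rested 5 hr. Compounds are then added over a concentration series for 24 hr at 37 C. CellTiter-Glo is added for 30 min at room temperature before luminescence reading.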

Assay [16] in a line: qHTS assay for small molecule antagonists of peroxisome proliferator-activated receptor delta signaling (AID 588535; active means well fitted inhibition curve with a large enough effect in the signal ratio, with a control signal flat, not every such curve was filed as active; the % refers to the signal ratio;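 on max response: cells co-treated with a PPAR-delta agonist as stimulator during compound exposure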). Particulars: HEK293T PPARd-UAS-bla, beta-lactamase FRET ratio, 18 h; 460 nm channel. The procedure, abridged: (§1)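 Titrations were run on PPAR-delta-UAS-bla HEK293T cells in charcoal/dextran-stripped serum, incubated 18 h at 37 C. CCF4 fluorescence (460/530 nm) after 2 h RT; Hill equation yields IC50 and maximal response.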

The target in assay [17] is Peroxisome proliferator-activated receptor delta (Homo sapiens) (UniProt Q03181). The assay is described as above. The procedure, abridged:
as §1

Assay [18] can be described thus: qHTS assay for cell viability of HEK293 cells (AID 743288). Further: on the % scale 0 is the no-effect control and ±100 the full control effect; nearly all actives have a fitted effect of over 50% in size. Particulars: ATP luminescence (CellTiter-Glo), 18 h; max response: stronger effect = lower value. The procedure, abridged: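 Readout is luciferase-coupled ATP content (CellTiter-Glo luminescence, 30 min room temperature) as a measure of metabolically competent cells. Parental HEK293 cells were plated 5 h or more before compound addition, then treated 18 h at 37 C.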

In assay [19] the target is Peroxisome proliferator-activated receptor gamma (Homo sapiens) (UniProt P37231). Description: qHTS assay for small molecule antagonists of peroxisome proliferator-activated receptor gamma signaling (AID 588537; active means well fitted inhibition curve with a large enough effect in the signal ratio, with a control signal flat, not every such curve was filed as active; the % refers to the signal ratio;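 further: reporter cells co-stimulated with 50 nM rosiglitazone agonist during compound treatment; % of control where 0% means no effect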). Put shortly:
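Antagonist-mode β-lactamase reporter screen run as a titration series. HEK293 PPARγ-UAS-bla cells are stimulated with rosiglitazone (50 nM final) for 16 h, then CCF4 is read at 460/530 nm. Data are scaled between DMSO and rosiglitazone and fitted to the Hill equation.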

Assay [20] has the same target. Description: qHTS assay for small molecule agonists of peroxisome proliferator-activated receptor gamma signaling (AID 588536; active means well fitted curve in the direction sought with a large enough effect in the signal ratio, with a control signal flat, not every such curve was filed as active; the % refers to the signal ratio;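 further: 0% = DMSO basal wells and 100% = rosiglitazone at 2 µM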). Put shortly: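 Cells were plated and held 6–6.5 h at 37 C, then compounds were added as a titration series. After a further 16 h, CCF4 dye was loaded for 2 h at room temperature and emission at 460/530 nm recorded.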

Sequence of Glucocorticoid receptor (Homo sapiens) (P04150 whole entry, looked up): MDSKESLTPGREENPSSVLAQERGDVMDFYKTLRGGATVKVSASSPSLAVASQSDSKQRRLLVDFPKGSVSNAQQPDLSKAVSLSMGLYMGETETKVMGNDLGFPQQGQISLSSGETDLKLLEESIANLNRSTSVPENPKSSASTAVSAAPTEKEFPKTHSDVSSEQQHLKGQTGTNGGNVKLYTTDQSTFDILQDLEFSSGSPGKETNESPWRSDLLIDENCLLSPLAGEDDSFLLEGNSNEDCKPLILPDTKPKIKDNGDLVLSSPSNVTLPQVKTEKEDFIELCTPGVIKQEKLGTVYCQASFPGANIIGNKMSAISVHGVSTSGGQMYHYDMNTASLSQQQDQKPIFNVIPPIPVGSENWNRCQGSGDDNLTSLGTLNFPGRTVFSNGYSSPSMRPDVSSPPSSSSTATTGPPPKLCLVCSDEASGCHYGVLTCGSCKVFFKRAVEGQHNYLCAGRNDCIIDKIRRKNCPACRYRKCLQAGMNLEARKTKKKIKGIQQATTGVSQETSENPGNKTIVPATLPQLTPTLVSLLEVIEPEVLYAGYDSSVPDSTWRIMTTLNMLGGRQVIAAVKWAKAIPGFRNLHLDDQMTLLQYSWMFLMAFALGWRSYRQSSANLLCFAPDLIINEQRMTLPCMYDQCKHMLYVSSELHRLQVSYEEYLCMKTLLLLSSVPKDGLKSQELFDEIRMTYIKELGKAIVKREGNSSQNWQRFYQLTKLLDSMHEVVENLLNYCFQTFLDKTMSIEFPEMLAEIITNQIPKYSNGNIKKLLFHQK
Sequence of Peroxisome proliferator-activated receptor delta (Homo sapiens) (Q03181 whole entry, looked up): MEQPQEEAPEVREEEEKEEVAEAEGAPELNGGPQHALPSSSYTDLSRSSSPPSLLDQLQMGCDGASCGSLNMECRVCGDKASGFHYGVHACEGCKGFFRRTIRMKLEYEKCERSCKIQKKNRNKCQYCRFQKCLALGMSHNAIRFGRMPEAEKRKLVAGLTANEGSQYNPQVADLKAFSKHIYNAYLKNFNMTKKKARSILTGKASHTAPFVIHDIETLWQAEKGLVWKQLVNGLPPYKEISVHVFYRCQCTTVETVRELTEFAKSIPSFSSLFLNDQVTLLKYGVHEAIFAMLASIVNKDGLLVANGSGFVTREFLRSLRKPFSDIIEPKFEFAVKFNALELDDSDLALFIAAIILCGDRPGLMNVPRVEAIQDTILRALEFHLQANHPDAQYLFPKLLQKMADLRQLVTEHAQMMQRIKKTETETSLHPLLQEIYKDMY
Sequence of Peroxisome proliferator-activated receptor gamma (Homo sapiens) (P37231 whole entry, looked up): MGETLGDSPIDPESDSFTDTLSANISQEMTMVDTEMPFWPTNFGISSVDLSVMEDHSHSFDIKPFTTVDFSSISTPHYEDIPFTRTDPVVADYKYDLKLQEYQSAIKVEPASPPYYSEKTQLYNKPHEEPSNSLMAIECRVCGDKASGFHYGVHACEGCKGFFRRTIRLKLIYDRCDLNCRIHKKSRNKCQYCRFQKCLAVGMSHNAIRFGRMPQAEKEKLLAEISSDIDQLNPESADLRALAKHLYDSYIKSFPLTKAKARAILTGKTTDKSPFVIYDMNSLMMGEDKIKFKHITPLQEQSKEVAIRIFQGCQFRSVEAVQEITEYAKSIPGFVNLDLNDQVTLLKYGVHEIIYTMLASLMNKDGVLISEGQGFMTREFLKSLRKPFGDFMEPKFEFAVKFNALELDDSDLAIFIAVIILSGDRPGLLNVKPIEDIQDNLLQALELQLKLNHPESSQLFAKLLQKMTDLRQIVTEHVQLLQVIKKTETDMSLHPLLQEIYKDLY

As to `Oc1ccc2c(c1)OCO2`, the Potency entry in [1], in [3], in assay [5], in [6], in assay [7] and in assay [8] was “inactive” each time. Moreover, the Potency result in assay [9], in assay [10], in assay [12], in assay [13] and in assay [14] was “inactive” in each case. Further, the caspase-3 activation in assay [2] was -2.85% (inactive). Moreover, the molecule was classed as inactive in [4] and in assay [11].

Turning to `O=[N+]([O-])c1ccc(F)cc1F`, the Potency result in [1], in assay [3], in [5], in assay [6], in assay [15] and in assay [10] was “inactive” in each case. Moreover, the Potency entry in assay [12] was “inactive”. Also, in [2], the caspase-3 activation is -0.155% (inactive). Also, the result in assay [11] and in assay [17] was inactive. In addition, the max response is 10.2% in [16] and 3.6% (inactive) in [18].

With `c1c[nH]cn1`, the Potency result in [5], in assay [15], in assay [8], in assay [9], in assay [12] and in assay [13] was “inactive” in each case. In assay [14], the Potency entry was “inactive”. The molecule was called inactive in assay [11] and in [17]. Also, the max response is 30.3% in assay [16] and -0.708% (inactive) in assay [18].

Regarding `CC(C)OCC1CO1` (configuration not stated), the caspase-3 activation in assay [2] was -0.484% (inactive). Besides, the molecule was classed as inactive in assay [4], in assay [11] and in assay [17]. The Potency result in [6], in assay [7], in assay [15], in [8], in assay [12] and in assay [19] was “inactive” throughout. Besides, the figures for the max response in assay [16] and in assay [18] were 3.66% and -0.12% (inactive), respectively.

In the case of `CCCCNCC`, in assay [2], the caspase-3 activation was -0.76% (inactive). Further, the Potency entry in [3], in assay [5], in assay [8], in [9], in assay [12] and in [13] was “inactive” throughout. In addition, in assay [14], the Potency entry was “inactive”. Further, the molecule was called inactive in [4], in assay [11], in assay [17] and in assay [20]. Moreover, the results for the max response in assay [16] and in assay [18] were -21.4% and -3.61% (inactive), respectively.

On to `Nc1cc([N+](=O)[O-])ccc1O`, for which the Potency result in assay [1], in assay [3], in [7], in [8], in [9] and in assay [10] was “inactive” throughout. Besides, the Potency result in [13] and in [19] was “inactive” throughout. Moreover, the result in assay [4] and in assay [17] was inactive. Besides, the max response was 32.9% and 36.8% in [16]; 11.2% (inactive) and -4.43% (inactive) in assay [18].

As for `CC(C)COC(=O)COc1cc(Cl)c(Cl)cc1Cl`, the Potency result in [3], in assay [5], in assay [7], in [8], in assay [9] and in [12] was “inactive” each time. Further, the Potency result in assay [19] and in assay [14] was “inactive” in each case. In addition, the call in assay [4], in [11] and in assay [17] was inactive. Further, the values for the max response in assay [16] and in [18] were 16.7% and 6.88% (inactive), respectively.

As to `CCCC(=O)OC(=O)CCC`, the Potency result in assay [1], in assay [7], in assay [15], in assay [8], in assay [10] and in assay [19] was “inactive” in each case. Besides, in assay [2], the caspase-3 activation is 0.516% (inactive). In [16], the max response was 16.1% and 21.1%. Besides, the outcome in assay [17] and in [20] was inactive.

With `O=C(OCc1ccccc1)c1ccccc1O`, the caspase-3 activation in assay [2] is -1.91% (inactive). Besides, the Potency entry in [3], in [5], in assay [6], in [7], in [9] and in assay [12] was “inactive” throughout. The Potency entry in assay [13] and in [14] was “inactive” throughout. Moreover, the call in assay [4], in [11] and in assay [17] was inactive. The max response was 2.34% and -10.8% in assay [16]; 9.47% (inactive) and -5.04% (inactive) in [18].
